Out of some 45,000 compounds screened, about 200 (0.44%) were called active. A call without a number means that no potency is given here. About 7% were inconclusive and are not listed. Calls come from the whole dose curve; as a rule, active = well fitted activation curve with a large enough effect; inconclusive = small, poorly fitted or top-dose-only effect; inactive = no such curve, though single readings can be large or run the other way. Only a selection was taken, and actives are over-represented in it overall.
Assay: qHTS of TDP-43 Inhibitors: NCGC Sytravon Library Screen; note: nearly all actives have a fitted effect of over 55% in size
Details: yeast TDP-43 toxicity rescue, BacTiter-Glo growth, 24 h; series mostly up to 46.1 µM
Excerpt: The goal of this project is to identify new chemical probes capable of reversing the toxicity associated with TDP-43 which is associated with frontotemporal lobar degeneration and amyotrophic lateral sclerosis. These compounds will provide a complementary approach to deciphering the tangled mechanisms of toxicity and protection that we have uncovered through genome-wide genetic screens and are beginning to uncover in a large-scale proteomics analysis with mass spectroscopy. To this end, a miniaturized assay was developed to be screened against the Molecular Libraries Small Molecule Repository (MLSMR) to discover TDP-43 inhibitors. Please note that in the set-up this yeast-based assay compounds that inhibit as TDP-43, have a read-out as activators. NIH Chemical Genomics Center [NCGC] NIH Molecular Libraries Probe Centers Network [MLPCN] Assay Submitter (PI): Susan Lindquist, Whitehead Institute/MIT MLPCN Grant: R21 NS060957
Dispense 2.5 microL yeast galactose medium per 1536-well plate, pin compound, dispense 2.5 microL TDP-43 expressing yeast in galactose medium at OD600=0.02 (pregrown in raffinose medium to mid-log phase) per well, incubate for 24 hr at 30 deg C, and cell growth will be measured using 5 microL of Bactiter/Glo reagent to entire plate and read using Luminescence Protocol in ViewLux.
Potency is the fitted concentration of half-maximal effect.

**Q.** Which Potency does the source give for COc1ccc(C(=O)OCc2cc(=O)n3ccsc3n2)cc1F here?
**A.** inactive

**Q.** With O=C(c1ccc(F)cc1)N1CCC(n2nnc3ccccc32)CC1 as the molecule, how does the Potency read?
**A.** inactive

**Q.** Which Potency does the source give for COc1ccc(S(=O)(=O)N2CCOCC2)cc1NC(=O)CSc1nnc(NC2CC2)s1 here?
**A.** inactive

**Q.** With O=C(N/N=C/c1ccc2c(c1)OCO2)C(=O)N1CCCC1 as the molecule, how does the Potency read?
**A.** inactive

**Q.** With Nc1nc(SCC(=O)NN(c2ccccc2)c2ccccc2)n[nH]1 as the molecule, how does the Potency read?
**A.** inactive

**Q.** With N#Cc1ccccc1NC(=O)c1ccc2c(c1)OCO2 as the molecule, how does the Potency read?
**A.** inactive

**Q.** For CCn1c(CSc2nc(C)cc(C)n2)nnc1SCC(N)=O, which Potency is on record?
**A.** inactive

**Q.** With COc1ccc(-c2n[nH]c(C)c2-c2ccccc2OC)c(O)c1 as the molecule, how does the Potency read?
**A.** inactive

**Q.** Which Potency does the source give for Cc1ccc(S(=O)(=O)N(Cc2ccc(Cl)cc2)c2ccccc2C(=O)NCc2cccnc2)cc1 here?
**A.** inactive

**Q.** Which Potency does the source give for Cn1cc(CN2CCCCC2c2ccccn2)c(-c2ccc3c(c2)OCCO3)n1 (stereo unspecified) here?
**A.** inactive

**Q.** Which Potency does the source give for N/C(=N\OC(=O)c1ccc2c(c1)OCO2)c1ccc(Br)cc1 here?
**A.** 3.55 µM (active)

**Q.** For COc1ccc(CN2CCC(C)(Oc3cccc(F)c3)C2)c2ccccc12 (stereo unspecified), which Potency is on record?
**A.** inactive

**Q.** For O=C(CCn1nnc2ccccc2c1=O)N[C@@H](Cc1c[nH]c2ccccc12)C(=O)O, which Potency is on record?
**A.** inactive

**Q.** Which Potency does the source give for O=C(O)c1ccccc1CSc1nc2ccccc2s1 here?
**A.** 11.2 µM (active)

**Q.** With CC(C(=O)Nc1ccc(F)c(F)c1F)N1CCCCCC1 (stereo unspecified) as the molecule, how does the Potency read?
**A.** inactive

**Q.** For O=C(NCc1ccc(F)cc1)c1cc(C2CCCCN2C(=O)c2cccs2)on1 (stereo unspecified), which Potency is on record?
**A.** inactive

**Q.** For CCc1cc(-c2nnc(SCC(=O)NC3CC3)n2C)cs1, which Potency is on record?
**A.** inactive

**Q.** With Cc1ccc(C)c(NC(=O)c2ccc3nccnc3c2)c1 as the molecule, how does the Potency read?
**A.** inactive

**Q.** Which Potency does the source give for COc1cccc(CC(=O)Nc2nc(-c3ccc(OC)c(OC)c3)cs2)c1 here?
**A.** inactive

**Q.** With CC(C)(C)c1ccc(CN2C(=O)c3ccccc3S2(=O)=O)cc1 as the molecule, how does the Potency read?
**A.** inactive

**Q.** With Cc1ccc(C(=O)NC2CCN(C(=O)Nc3ccc(F)cc3)CC2)cc1 as the molecule, how does the Potency read?
**A.** inactive

**Q.** For O=C(Cc1ccccc1)Nc1c(Cl)ccc2nsnc12, which Potency is on record?
**A.** inactive

**Q.** With CCC1CCCCN1C(=O)CSc1nc2c(c(=O)n(C)c(=O)n2C)n1C (stereo unspecified) as the molecule, how does the Potency read?
**A.** inactive

**Q.** With CNCC(O)CN1CCN(c2ccccc2OC)CC1 (stereo unspecified) as the molecule, how does the Potency read?
**A.** inactive

**Q.** Which Potency does the source give for O=C(Nc1ccccc1)/C(=C\c1ccco1)NC(=O)c1ccco1 here?
**A.** inactive

**Q.** Which Potency does the source give for CC(C)(C)SCCNC(=O)c1cccc([N+](=O)[O-])c1 here?
**A.** inactive

**Q.** Which Potency does the source give for COc1ccccc1OCc1ccc(C(=O)NC(C)c2ccccc2)o1 (stereo unspecified) here?
**A.** inactive

**Q.** Which Potency does the source give for O=C(NCCc1ccc(F)cc1)c1n[nH]c2ccccc12 here?
**A.** inactive

**Q.** With c1cc(-c2ccc3[nH]ccc3c2)n2ccnc2c1 as the molecule, how does the Potency read?
**A.** inactive

**Q.** For O=C(C1CCN(Cc2ccc(Cl)cc2)CC1)N1CCN(Cc2ccc3c(c2)OCO3)CC1, which Potency is on record?
**A.** inactive

**Q.** With COc1cccc(CC(=O)OCC(=O)NCc2ccc3c(c2)OCO3)c1 as the molecule, how does the Potency read?
**A.** inactive

**Q.** For COc1ccc(NC(=O)C2(C)Cc3c(-c4cccc(NC(C)=O)c4)ccnc3O2)cc1 (stereo unspecified), which Potency is on record?
**A.** inactive

**Q.** Which Potency does the source give for Cc1ccc(C)c(NC(=O)CN(C)C(=O)COc2ccc3ccccc3c2)c1 here?
**A.** inactive

**Q.** With CCN(CC(=O)NC(C)C)C(=O)c1cc(S(=O)(=O)N2CCCCC2)ccc1N1CCCCC1 as the molecule, how does the Potency read?
**A.** inactive

**Q.** With O=c1c(-c2ccc(Cl)cc2)[n+]([O-])c2ccccc2n1OCc1nc2ccccc2[nH]1 as the molecule, how does the Potency read?
**A.** inactive

**Q.** For Cc1ccc(NC(=O)CSc2nnc(CNC(=O)c3ccccc3F)o2)cc1, which Potency is on record?
**A.** inactive

**Q.** For O=C(CN1C(=O)NC2(CCCCCC2)C1=O)Nc1ccc([N+](=O)[O-])cc1, which Potency is on record?
**A.** inactive

**Q.** With O=C(O)CC1(CC(=O)Nc2cccc(C(F)(F)F)c2)CCCC1 as the molecule, how does the Potency read?
**A.** inactive

**Q.** With COC(=O)c1ccc(CN2CCC(CO)(Cc3ccc(OC)cc3)CC2)cc1 as the molecule, how does the Potency read?
**A.** inactive

**Q.** With COCCCNc1ccn2nc(-c3ccc(CC(C)C)cc3)cc2n1 as the molecule, how does the Potency read?
**A.** inactive

**Q.** For O=c1[nH]oc(O)c1-c1ncc(C(F)(F)F)cc1Cl, which Potency is on record?
**A.** inactive

— PubChem BioAssay AID1347073 (National Center for Advancing Translational Sciences (NCATS), 2019)
